Screening results deposited in PubChem BioAssay by National Center for Advancing Translational Sciences (NCATS).
Shown is part of a subset that was picked to be rich in hits.
DT40 TDP1 CPT: growth inhibition of DT40 Tdp1-/-;hTDP1 cells with camptothecin (screen for TDP1 inhibitors); 12% of 420,000 active; Potency, µM (top dose mostly 46.2 µM), inactives show at the top dose activity change, negative = growth inhibition, hits mostly inhibitors; AID 686979; chicken DT40 Tdp1-/-;hTDP1 cells + 20 nM CPT, ATP luminescence, 48 h; further: potency means the concentration at half of the fitted maximal effect; nearly all actives have a fitted effect of over 55% in size
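Chicken DT40 Tdp1-/- cells stably complemented with human TDP1 were seeded at 400 cells/well in medium containing 20 nM camptothecin, exposed to pin-transferred compounds, and grown at 37 °C for at least 48 hr. Viability was read as ATP luminescence.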
HT1080NT lethal: kills 2HG-producing HT-1080-NT fibrosarcoma cells; Potency, µM (series often up to 46.1 µM), for the others: at the highest dose activity, negative = less viability, actives largely listed as cytotoxic; HT-1080-NT fibrosarcoma viability, CellTiter-Glo ATP luminescence, 48 h; 1.6% of 360,000 active;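 further: NT is the 2HG producing partner of a matched IDH1 knockdown line; potency means the concentration at half of the fitted maximal effect; 0% = DMSO-treated cells and -100% = media-only wells without cells; nearly all actives have a fitted effect of over 55% in size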
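A 48-hour cytotoxicity screen used HT-1080-NT cells plated 2 hours before compound delivery. ATP-based CellTiter-Glo luminescence measured viability, normalized to DMSO and no-cell controls.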
DT40 TDP1 no CPT: qHTS for Inhibitors of human tyrosyl-DNA phosphodiesterase 1 (TDP1): qHTS in cells in absence of CPT. DT40 Tdp1-/- hTDP1 cells, no CPT, ATP luminescence, 48 h. Potency, µM (top dose mostly 46.2 µM), for the others: at the highest dose activity change, negative = growth inhibition, actives largely listed as inhibitors. 15% of 420,000 active; further: potency means the concentration at half of the fitted maximal effect; nearly all actives have a fitted effect of over 55% in size
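Cells were dispensed at 400 per well, compounds added by pin tool, plates incubated ≥48 hr at 37 °C, then CellTiter-Glo added for 30 min at room temperature before luminescence reading. Line: DT40 Tdp1-/- complemented with hTDP1; camptothecin omitted.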
IL1B secr inh: inflammasome signaling inhibition, IL-1 beta readout | 4.7% of 360,000 active | THP-1 LPS/ATP IL-1B secretion, AlphaLISA, 16 h; stronger effect = lower value | AID 743279 | activity change, % at 57.5 µM; in the data active means activity change below about -50%; inconclusive means mostly about -30% to -49%
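Secreted IL-1B measured by AlphaLISA bead assay after 16 h compound exposure of THP-1 cells; compounds (final up to 57.5 uM) added 1 h before LPS (250 ng/mL) and ATP (1.25 mM) stimulation; lower signal means less secretion.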
HT1080 IDH1KD tx: kills HT-1080 cells with IDH1 knockdown; HT-1080 IDH1 knockdown viability, ATP luminescence, 48 h; Potency, µM (highest dose often 46.1 µM), inactives show at the highest dose activity, negative = toxicity, actives largely listed as cytotoxic; AID 686971; 2% of 360,000 active;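 further: potency means the concentration at half of the fitted maximal effect; 0% = DMSO wells and -100% = cell-free medium wells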
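HT-1080-IDH1KD cells (IDH1 knocked down), 750/well in RPMI with 5% FBS, treated with compound 48 h at 37 degrees C. Viability by CellTiter-Glo luminescence, normalised to DMSO and no-cell wells; concentration-response curves classed.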
ALOX12 inh: blocks human arachidonate 12S-lipoxygenase; P18054; Potency, µM (series often up to 108 µM), inactives show top-dose activity change, negative = inhibition, usual class: inhibitors; purified 12hLO, xylenol orange hydroperoxide absorbance; 1.1% of 580,000 active; further: potency means the concentration at half of the fitted maximal effect
Target sequence (P18054 whole entry, looked up): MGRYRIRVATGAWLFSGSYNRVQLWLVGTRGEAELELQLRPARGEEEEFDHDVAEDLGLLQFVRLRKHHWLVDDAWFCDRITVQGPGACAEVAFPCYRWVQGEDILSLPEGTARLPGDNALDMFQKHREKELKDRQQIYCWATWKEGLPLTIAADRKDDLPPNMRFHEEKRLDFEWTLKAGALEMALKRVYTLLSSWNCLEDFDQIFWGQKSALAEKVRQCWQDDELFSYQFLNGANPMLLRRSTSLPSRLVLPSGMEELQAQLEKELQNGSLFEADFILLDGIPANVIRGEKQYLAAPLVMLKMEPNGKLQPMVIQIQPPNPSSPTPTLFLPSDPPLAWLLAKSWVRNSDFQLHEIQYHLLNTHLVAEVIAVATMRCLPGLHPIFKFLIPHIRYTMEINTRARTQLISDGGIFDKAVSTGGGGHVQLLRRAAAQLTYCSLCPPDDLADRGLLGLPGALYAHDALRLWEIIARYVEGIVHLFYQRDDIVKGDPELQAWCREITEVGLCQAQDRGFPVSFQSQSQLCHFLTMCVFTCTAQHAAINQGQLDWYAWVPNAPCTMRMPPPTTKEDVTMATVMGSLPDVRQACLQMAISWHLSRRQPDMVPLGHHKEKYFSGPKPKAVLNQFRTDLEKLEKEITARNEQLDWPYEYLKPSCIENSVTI
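Purified human 12hLO at 150 nM in 25 mM Hepes, 0.01% Triton X-100, pH 7.0, preincubated 15 min at room temperature with compound. Reaction started with 40 uM arachidonic acid, 30 min at room temperature. Hydroperoxide measured by Fe-xylenol orange, 573/405 nm absorbance ratio.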
Starred values were filed as active, the others as inactive; ? = inconclusive; nt = not tested or not shown; [ ] = dose if it differs, or a comment. Unless noted, the call rests on the fitted dose curve; in most records, active means well fitted curve in the direction sought with a large enough effect; inconclusive means small, poorly fitted or top-dose-only effect, or another doubt; inactive means no such curve, though single readings can be large; an effect the other way counts as inactive or inconclusive. Unless noted, on the % scale 0 is the no-effect control and ±100 the full control effect.

SMILES | DT40 TDP1 CPT | HT1080NT lethal | DT40 TDP1 no CPT | IL1B secr inh | HT1080 IDH1KD tx | ALOX12 inh
COc1cccc(N2[C@@H](CC(C)=O)c3ccc(/C=C/C(C)=O)cc3S2(=O)=O)c1 | 5.2µM* | 10% | 5.2µM* | -100* | ? | -4%
Clc1ccc(-c2nn3c(-c4ccccc4)nnc3s2)cc1 | ? | -19% | -6% | -8 | 2% | -12%
CN(C)c1nc(N)nc2c1ncn2C1OC(CO)CC1O (configuration not stated) | ? | 1% | ? | -28 | 2% | 3%
Cc1cc(C(=O)N/N=C/c2cc(Cl)cc([N+](=O)[O-])c2O)c2ccccc2n1 | ? | ? | ? | 38 | ? | ?
Cc1nc(NCc2c(C)nn(C)c2Cl)sc1-c1ccn(CC2COc3ccccc3O2)n1 (configuration not stated) | 16µM* | nt | 21µM* | nt | nt | ?
O=C(c1cc([N+](=O)[O-])ccc1N1CCOCC1)N1CCN(c2ccc([N+](=O)[O-])cc2)CC1 | 13µM* | -9% | 15µM* | -11 | -14% | -13%
CC(=O)N1CCC(N[C@H]2C[C@@H](Cc3cc(CN4CCOCC4)on3)C2(C)C)CC1 | nt | nt | nt | nt | nt | 9%[176 µM]
C=CCOc1ccc(Br)cc1CNCC | -12% | -1% | -7% | -10 | 5% | 13%
Cc1ccc(NC(=O)c2c3c(nc4ccccc24)C(=O)N(C2CCCCC2)C3)cc1F | 8.2µM* | nt | 12µM* | nt | nt | 2%
Cc1ccc(S(=O)(=O)c2nc(-c3ccc(F)cc3)oc2N2CCN(c3ccccc3)CC2)cc1 | ? | nt | 18µM* | nt | nt | -8%
COc1cccc(N2CCN(C(=O)c3cc(C)oc3C)CC2)c1 | 12µM* | ? | 13µM* | 11 | ? | -9%
COc1ccccc1CNC(=O)c1ccccc1OCc1ccc(F)cc1 | ? | 3% | ? | 14 | 2% | -19%
CCn1ncc(CN2C[C@@H](CO)[C@H](NC(=O)c3ccccc3)C2)c1C | nt | nt | nt | nt | nt | 35%
Clc1ccccc1-c1nccc(NCCN2CCOCC2)n1 | 0% | nt | 16% | nt | nt | 45µM*
Cn1c(SCc2ccc(F)cc2)nc2ccc(C(=O)NCc3ccccc3)cc21 | -26% | nt | -20% | nt | nt | -21%
Cc1cc(C)c(NC(=O)c2cc(C)nc3ccccc23)c(C)c1 | nt | nt | nt | nt | nt | -25%
COc1ccc(CNC(=O)c2ccc3c(c2)N(Cc2ccccc2)CCS3)cc1 | ? | nt | 15µM* | nt | nt | -18%
Cc1ccc(COc2ccsc2-c2n[nH]c(=S)n2C)cc1 | -8% | 8% | 2% | -12 | 1% | 14µM*
CC(=O)Nc1ccc(NC2=C(C(=O)Nc3ccc(C)cc3)S(=O)(=O)c3ccccc32)cc1 | nt | nt | nt | nt | nt | -29%
CCCCCCCCCCCCOC(=O)C[N+](C)(C)C | 6% | 23% | -13% | nt | 21% | ?
Cc1noc(C)c1-c1ccc2ncnc(Nc3ccccc3)c2c1 | -28% | nt | ? | nt | nt | ?
Nc1nc(=S)[nH]c2n[nH]nc12 | 4.5µM* | nt | 3.5µM* | nt | nt | nt
O=C(O)c1ccc(N/N=C/C=C/c2ccc([N+](=O)[O-])o2)cc1 | 8.2µM* | -2% | 23µM* | -15 | -8% | -24%
Cc1cc(NC(=O)CNc2cc(S(=O)(=O)N3CCOCC3)ccc2Oc2ccccc2)no1 | nt | nt | nt | nt | nt | 38%
CCc1nc(NCCCO)c(C#N)c2c1CCCC2 | nt | nt | nt | nt | nt | 21%
SMILES | DT40 TDP1 CPT | HT1080NT lethal | DT40 TDP1 no CPT | IL1B secr inh | HT1080 IDH1KD tx | ALOX12 inh
CN(Cc1ccccc1NS(=O)(=O)c1ccc2ccccc2c1)C1CCCCC1 | ? | -21% | 21µM* | 12 | -21% | -14%
COc1ccc(NC(=O)c2ccccc2N(Cc2ccccc2)S(C)(=O)=O)c(OC)c1 | 23µM* | 4% | ? | -10 | -17% | 16%
CNC(=O)N(C1=NCC(C)(C)S1)c1ccc(F)c(Cl)c1 | ? | -18% | 18µM* | 13 | -29% | -7%
O=C1C(c2ccc(F)cc2)N(Cc2ccccc2Cl)C(=O)CN1C1CCCCC1 (configuration not stated) | 23µM* | nt | 21µM* | nt | nt | -14%
Cc1ccccc1-n1c(SCc2ccccn2)nc2n[nH]c(C)c2c1=N | 21µM* | -18% | 16µM* | ? | -21% | 0%
COC(=O)CCC(=O)OC1(C)C(=O)C2=CN(Cc3ccccc3)C(c3ccc(OC)cc3)=CC2=C(Br)C1=O (configuration not stated) | -15% | 2% | -3% | 3 | 0% | ?
NC(=O)N/N=C/c1ccc([N+](=O)[O-])o1 | 16µM* | -29% | 3.3µM* | 8 | -20% | -10%
COc1cc(NC(=O)NCCN2CCN(c3ccc(Cl)cc3)CC2)ccc1C | ? | ? | ? | -60* | -2%[9.24 µM] | 5%
O=C(Cc1cccc(NC(=O)C2CCCN(C(=O)C3CCCC3)C2)c1)Nc1ccc(C(=O)N2CCOCC2)cc1 (configuration not stated) | 16µM* | 2% | ? | -25 | -2% | -7%
Cc1ccc(NC(=O)Cn2c(-c3ccc(F)cc3)cnc2SCC(=O)Nc2c(C)cccc2C)cc1 | 10µM* | -29% | 12µM* | 2 | ? | -11%
CCCCNC(=O)c1ccc(N2CCOCC2)c(NS(=O)(=O)c2ccc(OC)cc2)c1 | -13% | 1%[9.24 µM] | -12% | -12 | ? | -25%
CCN1CCCC1CNC(=O)CCC1CCN(Cc2cn(CC)c3ccccc23)CC1 (configuration not stated) | nt | nt | nt | nt | nt | -1%
O=C(NCCc1ccc(Cl)cc1)c1nc(-c2ccc(Cl)cc2)c2ccccn12 | nt | nt | nt | nt | nt | 16%
NC1=NC(=O)/C(=C/c2cccs2)S1 | -11% | 4% | -22% | -1 | -5% | 0%
Cc1ccc(S(=O)(=O)N2[C@@H](c3ccc(C(C)(C)C)cc3)C(C(=O)O)=CC[C@H]2c2ccc(C(C)C)cc2)cc1 | ? | ? | ? | -7 | ? | 40µM*
CN(C)[S+](=O)([O-])c1ccc2c(c1)OCCN(Cc1cccc(Cl)c1)C2 | nt | nt | nt | nt | nt | -26%[176 µM]
CSc1ncc(C(=O)N2CCN(c3ccc(F)cc3)CC2)c(C)n1 | -28% | nt | -25% | nt | nt | -12%
